Assay outcomes from PubChem BioAssay.
Shown are actives, neighbours in structure and some others; about 8% of the full set was active somewhere.
HT1080 IDH1KD tx – HT-1080 IDH1 knockdown cell toxicity (counter line); AID 686971; Potency, µM (doses to about 46.1 µM), without a hit: top-dose activity, negative = toxicity, hits mostly cytotoxic; hit rate 2% among 360,000; HT-1080 IDH1 knockdown viability, ATP luminescence, 48 h;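 note: 0% = DMSO wells and -100% = cell-free medium wells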
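Cytotoxicity counter-line: IDH1KD HT-1080, 48 h, CellTiter-Glo. Curves classed by r2, magnitude and activity.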
KB-3-1 cytotox – KB-3-1 parental cell cytotoxicity; KB-3-1 viability, CellTiter-Glo ATP luminescence, 72 h; Potency, µM (top dose mostly 46.1 µM), actives largely listed as cytotoxic; hit rate 1.4% among 400,000; note: % is set by controls: 0 for no effect and ±100 for the full control effect; nearly all actives have a fitted effect of over 60% in size
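Screening of KB-3-1 cells (DMEM, 10% FBS, phenol-red free) ran from lowest to highest compound concentration; after 72 h at 37 °C viability was read luminescently and curves fitted.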
KB-V1 cytotox – KB-V1 MDR subline cytotoxicity | KB-V1 MDR cells viability, CellTiter-Glo, 72 h | Potency, µM (series often up to 46.1 µM), actives largely listed as cytotoxic | hit rate 3.4% among 400,000 | AID 1347076; note: % is set by controls: 0 for no effect and ±100 for the full control effect; nearly all actives have a fitted effect of over 60% in size
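KB-V1 cells (P-gp-expressing MDR subline of KB-3-1) in phenol-red-free DMEM with 10% FBS were exposed to library compounds over a concentration series for 72 h at 37 degrees C. Viability read by CellTiter-Glo luminescence; concentration-effect curves fitted after normalization.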
MCF10A rereplic – induces DNA re-replication in MCF 10a normal breast cells. MCF 10A DNA re-replication, Hoechst nuclear intensity, 48 h. Potency, µM (highest dose often 46.1 µM), for inactives: at the highest dose activity, positive = re-replication, usual class: activators. hit rate 2.9% among 350,000. AID 624296; note: % of control where 0% means no effect; nearly all actives have a fitted effect of over 50% in size
HT1080NT lethal – kills 2HG-producing HT-1080-NT fibrosarcoma cells. HT-1080-NT fibrosarcoma viability, CellTiter-Glo ATP luminescence, 48 h. Potency, µM (top dose mostly 46.1 µM), without a hit: top-dose activity, negative = less viability, usual class: cytotoxic. hit rate 1.6% among 360,000;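 note: NT is the 2HG producing partner of a matched IDH1 knockdown line; 0% = DMSO-treated cells and -100% = media-only wells without cells; nearly all actives have a fitted effect of over 55% in size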
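750 cells/well, RPMI + 5% FBS; 2 h settle, compound pin-transfer, 48 h at 37 degrees C. CellTiter-Glo 10 min RT, luminescence. Normalized to DMSO and media-only wells.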
SW480 rereplic – DNA re-replication induction in SW480 cells | SW480 DNA re-replication, Hoechst DNA content imaging, 48 h | Potency, µM (top dose mostly 46.1 µM), for the others: at the top dose re-replication activation, most hits filed as activators | hit rate 1.8% among 340,000 | AID 624297; note: % of control where 0% means no effect; nearly all actives have a fitted effect of over 55% in size
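Readout is total intensity of Hoechst-stained nuclei, excited at 405 nm and collected at 500-530 nm. Compound treatment lasted 48 hr at 37 C in 5% CO2 before staining.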
Numbers without * were called inactive; i = inactive; ? = inconclusive; · = not tested or not shown. Calls come from the whole dose curve; as a rule, active = well fitted curve in the direction sought with a large enough effect; inconclusive = small, poorly fitted or top-dose-only effect, or another doubt; inactive = no such curve, though single readings can be large; an effect the other way counts as inactive or inconclusive. Potency is the fitted concentration of half-maximal effect.

SMILES | HT1080 IDH1KD tx | KB-3-1 cytotox | KB-V1 cytotox | MCF10A rereplic | HT1080NT lethal | SW480 rereplic
COc1ccc(C(=O)Nc2ccc3c4c(cccc24)CC3)cc1 | ? | i | 13µM* | 8% | -15% | 7%
CC(=O)NCc1c(I)c(NC(C)=O)c(I)c(C(=O)O)c1I | · | · | · | 0% | · | -3%
COCCCN1C(=O)c2[nH]nc(-c3cc(C)cc(C)c3O)c2C1c1ccc(O)c(OC)c1 (stereo not given) | -10% | ? | 21µM* | 3% | -4% | ?
OCc1nc2ccccc2n1/N=C/c1cccs1 | 2% | i | i | 0% | 31% | -65%
CCc1nnc(SCC(=O)Nc2ccc(F)cc2F)c2cc3sc(C)cc3n12 | · | i | ? | · | · | ·
COc1cccc(CNC(=O)COC(=O)c2ccc(-c3ccc(O)cc3)cc2)c1 | 21µM* | i | ? | · | ? | ·
CC1=C(C(=O)OC(C)C)C(c2ccccc2)NC(=S)N1C (stereo not given) | ? | i | 18µM* | -1% | -10% | ?
COc1ccccc1N(CC(=O)NCc1ccco1)S(=O)(=O)c1ccc(C)cc1 | -3% | i | i | -1% | -3% | 11%
COc1cc(C(O)c2nc(-c3ccc4ccccc4c3)cs2)ccc1F (stereo not given) | ? | i | ? | · | 23µM* | ·
CC(C)C(=O)N1CCN(c2c(Cl)cccc2[N+](=O)[O-])CC1 | 9% | ? | 15µM* | 5% | 16% | -6%
COc1ccc(-c2noc(CN(C(=O)C(C)(C)C)C(C)C)n2)cc1 | 9% | i | 21µM* | 22% | 8% | -3%
COc1ccc(-n2c(=O)c3c(c4cc(OC)ccc4n3C)n(CCC(C)C)c2=O)cc1 | · | i | i | · | · | ·
COc1ccccc1-n1nnnc1SCC(=O)Nc1ccccc1 | -19% | i | ? | -2% | -14% | -1%
Nc1c(N(CCC2=CCCCC2)C(=O)COc2ccc(F)cc2)c(=O)[nH]c(=O)n1Cc1ccccc1 | ? | ? | i | 16µM* | ? | -9%
CC/C=C1/N=C2C(=O)N(C)C(=O)N=C2N(C)N1 | · | 18µM* | i | · | · | ·
O=C(c1cccn1-c1nnc(N2CCCC2)s1)N1CCN(c2ccc(Cl)cc2)CC1 | · | i | i | · | · | ·
O=C(CS(=O)(=O)c1ccccc1)Nc1ccc(Br)cn1 | -3% | i | 16µM* | 2% | -5% | -1%
CCCCNC(=O)C(C#N)c1nc2ccccc2nc1N1CCN(Cc2ccc3c(c2)OCO3)CC1 (stereo not given) | 10% | i | i | ? | 8% | 1%
CCCCn1nc2cc(C(=O)NCc3ccccc3)ccc2c1OCC | 3% | i | i | 9% | 2% | -10%
CN(C)c1ccc(/C=C/c2ccnc3ccc(Cl)cc23)cc1 | · | i | i | · | · | ·
O=C1C(Cl)=C(N2CCCCC2)C(=O)C(Cl)=C1c1cnc(N2CCCCC2)s1 | 16µM* | 18µM* | i | 5.8µM* | ? | 5.8µM*
CCc1cccc(C)c1NC(=O)c1cn2c3c(ccc(Cl)c3c1=O)OC(C)C2 (stereo not given) | · | i | i | · | · | ·
CO/N=C/c1ccc(N2CCOCC2)c([N+](=O)[O-])c1 | 13% | i | i | 1% | 6% | -7%
COC(=O)c1sccc1S(=O)(=O)N1CCN(c2cccc(C)c2C)CC1 | · | i | i | · | · | ·
Cc1ccc(NC(=O)CSc2nnc(-c3cnccn3)n2-c2ccccc2)cc1 | -6% | i | i | 8% | 0% | 0%
SMILES | HT1080 IDH1KD tx | KB-3-1 cytotox | KB-V1 cytotox | MCF10A rereplic | HT1080NT lethal | SW480 rereplic
CC1=C(C(=O)N(C)C)C(c2ccc(N3CCOCC3)cc2)NC(=O)N1 (stereo not given) | 9% | i | i | 0.92µM* | 3% | 18µM*
CCCCn1c(=N)n(CC(O)c2ccccc2)c2ccccc21 (stereo not given) | -11% | ? | ? | 11% | -19% | 3%
O=C(CN(Cc1ccccc1)S(=O)(=O)c1ccc2c(c1)OCCO2)N/N=C/c1cccc(Br)c1 | -15% | i | 18µM* | 7% | -8% | 0%
Cc1ccc(S(=O)(=O)c2cc3ccc(O)cc3oc2=O)cc1C | -4% | i | i | 2.3µM* | -2% | 2.3µM*
Cc1c(C(=O)NCc2ccc3c(c2)OCO3)oc2ccc(Br)cc12 | ? | ? | ? | ? | ? | -1%
Cc1ccc(OCCCCNC(C)(C)C)c([N+](=O)[O-])c1 | -1% | i | 23µM* | -5% | -2% | -18%
CCC(=O)Nc1c(S(=O)(=O)c2ccc(C)cc2)c2nc3ccccc3nc2n1C(C)c1ccccc1 (stereo not given) | -16% | i | ? | ? | -13% | ?
COc1ccc(-n2nc3ccc(NC(=O)c4cc5ccccc5o4)cc3n2)cc1Cl | · | i | i | · | · | ·
Cc1ccc(C2CC2c2n[nH]c(=S)n2-c2ccc(Cl)cc2)cc1 (stereo not given) | ? | ? | 16µM* | 91% | -21% | 3%
COC(=O)CCC(=O)OC | -1% | i | i | ? | -5% | 4.6µM*
CCOC(=O)c1c(C)[nH]c(C(=O)CSc2ccc(Cl)cc2)c1C | ? | i | 18µM* | 29% | -14% | 2%
Cc1ccc(-n2c(=O)c(C#N)cc3c(=O)n4ccccc4nc32)cc1 | 18% | i | i | ? | 15% | 2.1µM*
COc1ccc(CNC(=O)CSc2nnnn2Cc2ccccc2)cc1 | ? | 16µM* | ? | ? | ? | ?
O=C(COC(=O)c1ccc2c(c1)OCCO2)NCc1ccc(Cl)cc1 | ? | i | ? | · | -24% | ·
O=C(Nc1cc(C(F)(F)F)ccc1Cl)c1ccncc1 | 1% | i | i | 2% | ? | 0%
O=C1CC(c2cc(F)ccc2F)c2cc3c(cc2N1)CCC3 (stereo not given) | 2.6µM* | 4.6µM* | i | ? | 2.6µM* | ?
COC(=O)c1scc(-c2ccc(C)cc2)c1S(=O)(=O)N1CCN(c2ccc(OC)cc2)CC1 | · | i | i | · | · | ·
